FLuc counter – counter-screen for miR-21 project: firefly luciferase inhibitors or activators | P08659 | purified FLuc, Km substrates, luminescence inhibition | Potency, µM (titrated, usually from 57.5 µM), without a hit: at the top dose activity change, negative = inhibition, actives largely listed as inhibitors | actives 6.9% (n = 360,000) | AID 588342;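 note: plate controls were vehicle for no effect and reference inhibitor for full effect; nearly all actives have a fitted effect of over 55% in size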
Target sequence (P08659 whole entry, looked up): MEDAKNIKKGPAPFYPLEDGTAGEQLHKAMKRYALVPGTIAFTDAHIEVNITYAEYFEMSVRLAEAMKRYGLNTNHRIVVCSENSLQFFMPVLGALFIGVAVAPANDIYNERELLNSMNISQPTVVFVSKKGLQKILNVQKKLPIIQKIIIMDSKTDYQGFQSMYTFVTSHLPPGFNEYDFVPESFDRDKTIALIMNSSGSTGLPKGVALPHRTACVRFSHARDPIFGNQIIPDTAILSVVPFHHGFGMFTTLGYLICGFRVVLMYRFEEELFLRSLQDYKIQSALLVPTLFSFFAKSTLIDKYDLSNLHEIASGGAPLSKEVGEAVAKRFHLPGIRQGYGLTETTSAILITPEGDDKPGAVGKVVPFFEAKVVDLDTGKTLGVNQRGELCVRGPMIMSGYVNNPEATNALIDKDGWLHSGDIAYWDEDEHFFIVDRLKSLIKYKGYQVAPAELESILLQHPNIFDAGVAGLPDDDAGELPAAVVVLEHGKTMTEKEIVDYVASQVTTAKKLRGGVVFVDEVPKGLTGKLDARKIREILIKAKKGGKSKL
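Purified P. pyralis luciferase (10nM final) with 10uM D-luciferin and 10uM ATP (Km levels) in 50mM Tris acetate pH 7.5, 10mM Mg acetate, 0.01% Tween-20, 0.05% BSA; qHTS 6-point titration, ~60 µM downward; luminescence read.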
Rab9 promoter act – activators of Rab9 promoter; Huh7 Rab9 promoter-luciferase reporter, luminescence, 24 h; Potency, µM (top dose mostly 9.22 µM), for the others: at the top dose activation, negative = inhibition, most hits filed as activators; actives 2.8% (n = 320,000); AID 485297; note: % of control where 0% means no effect; nearly all actives have a fitted effect of over 60% in size
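Cells were plated at 1500 per well in reduced-serum medium with 10% FBS and left 2 h. Compound in DMSO was then added for 24 h at 37 °C. Reporter signal was read by luminescence after 10 min with luciferase detection reagent.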
ELG1 genotox – genotoxicity induction in ELG1-luciferase HEK293T cells. HEK293T ELG1-luciferase reporter, luminescence, 16 h. Potency, µM (doses to about 46 µM), inactives show top-dose activity change, positive = activation, hits mostly activators. actives 1.3% (n = 330,000). AID 504466; note: % of control where 0% means no effect; nearly all actives have a fitted effect of over 60% in size
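HEK293T cells expressing luciferase-tagged ELG1 were treated with compound or DMSO for 16 hr at 37°C. Luciferase activity was then read after 30 min with ONE-Glo at room temperature; rising signal flags genetic stress.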
NPC1 promoter act – activators of NPC1 promoter. Huh7 NPC1 promoter luciferase reporter, 24 h. Potency, µM (titrated, usually from 9.22 µM), inactives show top-dose activation, actives largely listed as activators. actives 2.4% (n = 320,000). AID 485313; note: % of control where 0% means no effect; nearly all actives have a fitted effect of over 60% in size
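Compounds in DMSO were transferred onto Huh7 NPC1-luciferase reporter cells pre-incubated 2 h; after 24 h at 37 °C, Amplite reagent was dispensed and luminescence recorded 10 min later.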
SMN2 splice enh – SMN2 splice variant enhancement; HEK293 SMN2-luciferase splicing reporter, luminescence, 30-36 h; Potency, µM (highest dose often 46.1 µM), without a hit: top-dose activity change, positive = activation, usual class: activators; actives 2.8% (n = 210,000); AID 1458; note: % of control where 0% means no effect; nearly all actives have a fitted effect of over 55% in size
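HEK293 cells carry an SMN2 minigene-luciferase reporter in which exon 7 inclusion puts luciferase in frame. Cells were seeded at 2000 cells/well, attached for 10-12 hours, then exposed to compounds for 30-36 hours at 37C before ONE-Glo luminescence.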
An asterisk follows results filed as active; ? = inconclusive; . = not tested or not shown; [ ] = another dose, or the depositor's remark. This is a sample that favours compounds with a hit; in the whole collection about 7.4% have one here. Calls come from the whole dose curve; as a rule, active = well fitted curve in the direction sought with a large enough effect; inconclusive = small, poorly fitted or top-dose-only effect, or another doubt; inactive = no such curve, though single readings can be large; an effect the other way counts as inactive or inconclusive. Potency is the fitted concentration of half-maximal effect.

SMILES	FLuc counter	Rab9 promoter act	ELG1 genotox	NPC1 promoter act	SMN2 splice enh
CCOc1ccc(N=CC2=C(O)CC(C)(C)CC2=O)cc1	24µM*	-2%	?	-2%	-10%
C[C@]12C[C@H](O)CC(CO)(CO)C1[C@H](O)C[C@@]13CC4[C@@H](CC12)[C@@]4(C)C3 (stereo not given in full)	.	.	.	.	3%
COc1ccc2cc(C3=CCCCC3)ncc2c1	0.85µM*	?	?	2µM*	.
Nc1nc(N)c(N=Nc2ccc(C(=O)O)cc2)c(N)n1	-17%	16%	0%	-2%	.
COc1ccc(NC(=O)COC(=O)c2ccc3ccccc3n2)cc1	-1%	-6%	1%	2%	.
O=C(CN1C(=O)COc2ccc(S(=O)(=O)N3CCCCCC3)cc21)N1CCN(c2ccc(F)cc2)CC1	-8%	.	.	.	-5%
CCCn1nnc(NC(=O)c2cccc(OCC)c2)n1	17µM*	?	18µM*	?	18µM*
Cc1cc(OC(C)C(=O)Nc2c(C(=O)c3ccc(F)cc3)oc3ccccc23)ccc1Cl (stereo not given)	-1%	.	.	.	-3%
COc1cccc(NC(=O)c2ccccc2)c1	11µM*	1.8µM*	?	2.8µM*	.
O=C(CN1CCCCC1)Nc1nc(-c2ccc(Cl)cc2)cs1	17µM*	1%	7%	1%	.
Cc1cc(C)cc(C(=O)Nc2cccc(NC(=O)c3ccco3)c2)c1	?	-3%	-2%	3%	.
Cc1cc(/C=C(\C#N)C(=O)Nc2ccccc2)c(C)n1-c1ccc(F)cc1	2.7µM*	.	.	.	2%
COC1C(O)CC(=O)OC(C)C/C=C/C=C/[C@@H](OC2CCC(N(C)C)C(C)O2)C(C)C[C@@H](CC=O)[C@@H]1O[C@H]1OC(C)[C@H](O[C@@H]2C[C@@](C)(O)C(O)C(C)O2)C(N(C)C)C1O (stereo not given in full)	.	.	.	.	0%
CCCCNC(=O)CCCn1c(=O)c2ccccc2n(Cc2cccc(Cl)c2)c1=O	-5%	.	.	.	8%
COc1ccc2cc3cc(C(=O)N4CCN(c5ccccn5)CC4)oc3nc2c1	19µM*	0%	-5%	-5%	.
CC(C)C[C@@H](CC(=O)N[C@H](CC(=O)N[C@@H]1CCNC[C@H]1C(=O)N[C@H](CC(=O)N[C@@H](CCC(=O)O)CC(=O)O)Cc1ccccc1)C(C)C)NC(=O)[C@@H]1CCCC[C@H]1N	.	.	.	.	8%
O=C(COC(=O)c1cnccn1)c1ccccc1	?	-5%	-2%	1%	-16%
O=C(/C=C/c1ccco1)Nc1ccc(Cl)c(S(=O)(=O)N2CCOCC2)c1	19µM*	-8%	-11%	5%	.
COc1ccc(Cn2c(SCc3ccc(C(=O)NCc4ccc(C)cc4)cc3)nc3cccnc32)cc1	?	.	.	.	-17%
Cc1ccc(C(=O)N2CCN(c3cccc(Cl)c3)CC2)cc1-n1c(C)nc2cccnc21	-2%	.	.	.	.
c1cc(CNc2ccc3c(c2)OCCO3)ccn1	?	1%	18µM*	0%	11%
CCN(CC)c1ccc(CNS(=O)(=O)c2cc3c(cc2C)NC(=O)CO3)cc1	2%	.	.	.	.
CCC(=O)Nc1ccc(NC(=O)c2ccco2)cc1	19µM*	2.8µM*	?	2.8µM*	27%
COc1ccc(NC(=O)CSc2nncn3c2cc2occc23)c(OC)c1	-14%	.	.	.	.
Cc1cc(C)cc(NC(=O)Nc2ccc(N3CCCCC3)cc2)c1	2.7µM*	4µM*	?	3.5µM*	.
SMILES	FLuc counter	Rab9 promoter act	ELG1 genotox	NPC1 promoter act	SMN2 splice enh
CC1CCCCN1C(=O)CSc1nnc(-c2ccco2)o1 (stereo not given)	15µM*	2µM*	21µM*	1.8µM*	.
O=C(COc1ccc(Cl)cc1)Nc1ccc(Cl)cn1	12µM*	?	?	?	.
COC(=O)C1=C(C(=O)OC)[C@@H]2N(C)c3ccccc3[C@@]23C[C@@H](C(=O)OC)N(S(=O)(=O)c2ccc([N+](=O)[O-])cc2)C3=N1	.	.	.	.	3%[9.22 µM]
COc1ccc(CC(=O)Nc2nc3ccccc3[nH]2)cc1	-2%	23%	-1%	30%	.
CCC(C(=O)NCCCN(CC)CC)n1ncn2c(cc3occc32)c1=O (stereo not given)	-6%	.	.	.	-4%
Cc1nc(N)sc1N=Nc1ccc(Br)cc1	4.3µM*	1.3µM*	?	2.2µM*	?
FC(F)Oc1ccc(N=C2SCC3CCCCN23)cc1 (stereo not given)	12µM*	3.5µM*	?	2µM*	.
O=C(Nc1ccc2c(c1)OCO2)c1cnn2cccnc12	9.5µM*	1.6µM*	4.1µM*	2.2µM*	11µM*

Assay outcomes: PubChem BioAssay, National Center for Advancing Translational Sciences (NCATS)
